Shiga inhibitor = Shiga toxin inhibition | Vero cells, Shiga toxin protein synthesis inhibition reporter | inhibition, % at 38.7 µM | 290,000 tested, 9.2% active; in the data active = inhibition mostly above about 28%, no sharp cut-off; inactive = mostly below about 43%; also: 0% is about no effect
Pf growth 48h = inhibits P. falciparum growth in the first generation, 48 h. P. falciparum luciferase growth in erythrocytes, 48 h. Potency, µM (top dose mostly 28.7 µM), inactives show top-dose activity change, negative = inhibition, usual class: inhibitors. 310,000 tested, 5.9% active. AID 504832; also: potency is read from the fitted curve at half-maximal effect; % is scaled to controls: 0 for no effect and ±100 for the full control effect
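Read-out is firefly luciferase luminescence from an integrated reporter in P. falciparum, so falling signal marks reduced parasite growth. Infected erythrocytes were at 2% hematocrit and 0.1% parasitemia (final) in Albumax-supplemented RPMI 1640.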
Pf growth 96h = inhibits malaria parasite growth, 96 h | 320,000 tested, 6.9% active | P. falciparum luciferase reporter growth, 96 h | Potency, µM (top dose mostly 28.7 µM), without a hit: top-dose activity change, negative = inhibition, actives largely listed as inhibitors | AID 504834; also: potency is read from the fitted curve at half-maximal effect; % is scaled to controls: 0 for no effect and ±100 for the full control effect
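Two parasite generations (96 h, 37 C, 5% CO2) of compound exposure in infected erythrocytes (0.05% parasitemia, 2% hematocrit). Luciferase-reporter P. falciparum; decreased luminescence indicates inhibited growth, aimed at apicoplast-acting delayed death.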
Cycloheximide cs = affects cycloheximide protein synthesis inhibition readout, counter-screen | cell reporter, cycloheximide protein synthesis inhibition counterscreen | max response, % | 300,000 tested, 12% active; in the data active = max response mostly above about 13%, no sharp cut-off; inactive = mostly below about 14%; also: read at 38.3 µM for the half of the compounds with a filed dose; 0% is about no effect
* = called active by the depositor; ? = inconclusive; . = not tested or not shown; [ ] = another dose, or the depositor's remark. In the library only some 21% were active in any assay of this set; here they are far more common. Unless noted, calls follow the shape of the dose curve; as a rule, active = well fitted inhibition curve with a large enough effect; inconclusive = small, poorly fitted or top-dose-only effect, or another doubt; inactive = no such curve, though single readings can be large or run the other way.

SMILES	Shiga inhibitor	Pf growth 48h	Pf growth 96h	Cycloheximide cs
COc1ccc(/C=N/NC(=O)c2ccc(CSc3nc(C)cc(C)n3)cc2)cc1O	-6.3	?	?	4.0
CC(C)(C)OC(=O)NCc1ccc(CNC(=O)c2nc[nH]c2C(=O)NCc2ccccc2)cc1	.	10.4µM*	2.94µM*	.
Cc1cc(N2CCCCC2)n2ncc(-c3ccccc3)c2n1	60.7	14.2%	1.3%[5.75 µM]	59.6*
O=C(NCCc1ccc(Cl)cc1)C12CC3CC(CC(O)(C3)C1)C2	16.7	19.7%	-2.3%	19.3*
CC(C)CCN1CN(S(=O)(=O)c2cccs2)c2nc3ccccc3nc21	-7.1	-9.3%	.	10.6
CCN(CC)C(=O)C1=C(C)Nc2ncnn2C1c1cccnc1 (configuration not stated)	-5.8	7.5%	4.7%	-1.2
Cc1ccc(-c2noc(C3CCCN(C(=O)c4ccccc4Br)C3)n2)o1 (configuration not stated)	70.6*	?	0.9%	27.7*
CC(C)(C)c1nc(CN2CCOCC2)ccc1O	-8.3	?	-1.4%	-4.0
COCCCN1CC(=O)N2C(c3ccc(OC)c(OC)c3)c3[nH]c4ccccc4c3C[C@H]2C1=O (some centres not stated)	-8.4	?	?	3.9
NCCCCCCCCCCNCCCN	-10.4	.	.	-9.3
CCC/C=N/NC(=O)c1ccccc1O	47.5*	-2.1%	0.9%	17.7*
O=C(CNc1ccc2ccccc2c1)N/N=C/c1cc2ccccc2nc1Cl	31.5	?	15.8%	8.8
Cc1ccc(-n2c3c(cc(C(=O)NCc4ccco4)c2=O)C(=O)CC(C)(C)C3)cc1	12.4	?	0.465µM*	7.5
CCn1ncc(C(=O)Nc2cccc(Cl)c2)c1C	30.1*	297.3%	295.5%	67.5*
CCC(C)c1ccc(S(=O)(=O)N2CCN3CCCC3C2)cc1 (configuration not stated)	-4.6	14.7%	-14.5%	-1.9
CCOc1cc(/C=C/c2cccc[n+]2C)ccc1OCC(=O)Nc1ccc(C)cc1	3.5	0.928µM*	5.22µM*	-5.9
O=C(CNC(=O)c1ccccc1)OCCCOC(=O)CNC(=O)c1ccccc1	-12.3	-0.1%	-21.9%	-3.4
Cc1cc(NC(=O)CSc2nnc(-c3ccc([N+](=O)[O-])cc3)o2)no1	6.2	?	21.8%	-1.6
COc1ccccc1OCC(=O)N(Cc1nc(-c2ccccc2)no1)C1CCCCC1	42.9	13.1µM*	.	15.1*
Cc1cccc(CN2CCN(Cc3cccc(-n4cccn4)c3)CC2CCO)n1 (configuration not stated)	-16.2	-3.3%	4.15µM*	1.2
COc1ccc2nc(SCC(=O)C(C)(C)C)[nH]c2c1	65.2*	113.7%	115.0%	42.8*
CC(C)(C)c1cc(NC(=O)c2cccc([N+](=O)[O-])c2)no1	92.4*	393.9%	-58.3%	59.1*
COc1ccccc1NC(=O)COC(=O)/C=C/c1ccc2c(c1)OCO2	83.7*	44.3%	2.4%	52.0*
CCOC(=O)CSc1nc(C)c2cc(OC)ccc2n1	71.9*	3.6%	.	45.9*
O=S(=O)(NCCCCNS(=O)(=O)c1c(F)cccc1F)c1ccc2c(c1)OCCO2	-6.0	42.3%	?	-5.2
SMILES	Shiga inhibitor	Pf growth 48h	Pf growth 96h	Cycloheximide cs
CC(OC(=O)CCCN=C1NS(=O)(=O)c2ccccc21)C(=O)Nc1ccc(F)cc1Cl (configuration not stated)	.	5.3%	49.5%	.
CCCC(O)(c1ccc(OC)cc1)C(CN1CCOCC1)c1ccccc1 (configuration not stated)	-12.7	?	12.4%	9.4
Cc1ccc(NC(=O)C(OC(=O)c2cnc(C)cn2)c2ccccc2)c([N+](=O)[O-])c1 (configuration not stated)	8.1	3.2%	18.0%	14.3*
Cc1ccc(-c2nnn(CC(=O)N(c3ccccc3)C(C(=O)NCC3CCCO3)c3cccs3)n2)o1 (configuration not stated)	4.3	59.0%	10.4µM*	-1.8
CN(C(=O)c1cc(S(=O)(=O)N2CCc3ccccc32)cn1C)C1CCCCC1	-2.8	?	?	-1.1
CN1CCN(CCC(=O)Nc2ccc3c(c2)OCO3)CC1	1.6	12.9%	?	-1.5
CSc1ccccc1NC(=O)C1CCN(S(C)(=O)=O)CC1	43.8	6.0%	?	-3.2
COc1ccc(C2CC(c3ccccc3)Oc3cc4c(cc32)OCO4)cc1 (configuration not stated)	21.5	.	.	23.0
CC1(C)CC(=O)C(N=Nc2ccc3ncsc3c2)=C(O)C1	48.7*	95.6%	53.3%	29.0*
COc1ccc(OCCn2c(=N)n(CCO)c3ccccc32)cc1	-12.7	-18.6%	.	3.9
Cc1c(C(=O)NCCC2=CCCCC2)oc2ccc(S(=O)(=O)N3CCOCC3)cc12	-17.8	11.7µM*	33.7%	6.7
COc1ccc(C2=Nn3c(nnc3-c3ccc(OC)c(OC)c3)SC2)c(OC)c1	21.8	.	.	-1.5
COc1ccc(-n2c(C)cc(C(=O)Cn3nc(C(=O)O)c4ccccc4c3=O)c2C)cc1	34.0*	?	?	26.3*
O=C(CN(Cc1ccco1)Cc1ccco1)Nc1cc(S(=O)(=O)N2CCCCC2)ccc1Cl	.	13.1µM*	?	.
COc1ccc(C2SCC(=O)N2c2ccc(F)cc2)cc1 (configuration not stated)	-6.7	12.8%	2.62µM*	-2.1
CSCCC(NC(=O)c1ccccc1Cl)C(=O)Nc1ccncc1 (configuration not stated)	.	-27.0%	-0.7%	.
Cc1ccc(C(=O)Cn2nc(C(=O)O)c3ccccc3c2=O)cc1C	-3.7	-0.9%	7.8%	10.8
Fc1ccc(-c2ccc(Nc3cccc(F)c3)nn2)cc1	51.1*	?	0.6%	46.3*
O=C(CCn1cccn1)Nc1ccc2c(c1)OCO2	39.5*	-3.3%	-0.3%	35.8*
Nc1ccccc1-c1nc2ccccc2[nH]1	91.7*	131.1%	117.4%	45.1*
COCCn1c(SCC(=O)Nc2c(C)n(C)n(-c3ccccc3)c2=O)nnc1-c1ccncc1	.	-28.4%	7.7%	.
Cc1ccc(-c2cc(C(=O)NCc3cnn(C)c3)c3cc(Br)ccc3n2)cc1	-4.8	?	-2.7%	13.4
CN(C)S(=O)(=O)N1CCCC(C(=O)c2ccc(-c3ccccc3)c(F)c2)C1 (configuration not stated)	34.7*	?	26.1%	14.8*
COc1ccc(-c2ncncc2-c2ccccc2)c(O)c1	3.8	?	?	-1.2
O=C(NC(c1ccccc1)c1c(O)ccc2ccccc12)c1ccccc1Cl (configuration not stated)	-5.4	?	?	-5.3
O=C(CCSc1nnc(-c2ccncc2)o1)Nc1ccccc1	-8.9	19.3%	-19.5%	-4.0
Cc1ccc(NC(=O)c2noc3c2CCC3)cc1C	93.3*	7.5%	?	27.9*

Source: PubChem
